From PubChem BioAssay AID1159580 (chemical genetic matrix, 2015)
The whole screen tested about 5,500 compounds, of which about 2,000 (36%) were called active. Roughly 18% stayed inconclusive and do not appear here. The list shows a part of the results. Unmarked numbers belong to inactive results. Cut-off read from the data, not from the text of the source: active = normalized growth mostly below about 0.91 (no sharp cut-off); inconclusive = no clear call, values can overlap the other calls; inactive = mostly above about 0.92.

Assay: chemical genetic growth profiling, strain panel (AID 1159580);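 note: tested at 20 µM; growth read once vehicle control cultures reached saturation at 30 °C; 1 = growth at the plate median or of vehicle wells; lower values mean less growth of the strain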
Conditions: growth OD

Structure (SMILES): O=c1oc2cc(O)ccc2s1
- normalized growth (S. cerevisiae deletion strains, locus YJR043C, strain POL32, stronger effect = lower value): 0.962
- normalized growth (S. cerevisiae deletion strains, locus YJR075W, strain HOC1, stronger effect = lower value): 0.958
- normalized growth (S. cerevisiae deletion strains, locus YKL009W, strain mrt4, stronger effect = lower value): 0.952
- normalized growth (S. cerevisiae deletion strains, locus YKL068W, stronger effect = lower value): 0.995
- normalized growth (S. cerevisiae deletion strains, locus YKL085W, strain MDH1 (second series), stronger effect = lower value): 0.975
- normalized growth (S. cerevisiae deletion strains, locus YKL085W, strain MDH1, stronger effect = lower value): 0.975
- normalized growth (S. cerevisiae deletion strains, locus YKL160W, strain elf1, stronger effect = lower value): 0.99
- normalized growth (S. cerevisiae deletion strains, locus YKL190W, strain CNB1, stronger effect = lower value): 1
- normalized growth (S. cerevisiae deletion strains, locus YKR001C, strain vps1, stronger effect = lower value): 0.894 (active)
- normalized growth (S. cerevisiae deletion strains, locus YKR026C, strain gcn3, stronger effect = lower value): 1.01
- normalized growth (S. cerevisiae deletion strains, locus YKR091W, strain srl3, stronger effect = lower value): 1.01
- normalized growth (S. cerevisiae deletion strains, locus YLL001W, strain dnm1, stronger effect = lower value): 0.974
- normalized growth (S. cerevisiae deletion strains, locus YLL026W, stronger effect = lower value): 0.99
- normalized growth (S. cerevisiae deletion strains, locus YLL041C, strain sdh2, stronger effect = lower value): 1.02
- normalized growth (S. cerevisiae deletion strains, locus YLR027C, strain aat2, stronger effect = lower value): 0.983
- normalized growth (S. cerevisiae deletion strains, locus YLR039C, strain RIC1, stronger effect = lower value): 0.909
- normalized growth (S. cerevisiae deletion strains, locus YLR058C, strain SHM2, stronger effect = lower value): 0.983
- normalized growth (S. cerevisiae deletion strains, locus YLR102C, strain apc9, stronger effect = lower value): 0.963
- normalized growth (S. cerevisiae deletion strains, locus YLR221C, strain rsa3, stronger effect = lower value): 0.971
- normalized growth (S. cerevisiae deletion strains, locus YLR258W, strain gsy2, stronger effect = lower value): 1
- normalized growth (S. cerevisiae deletion strains, locus YLR262C, strain YPT6 (second series), stronger effect = lower value): 0.965
- normalized growth (S. cerevisiae deletion strains, locus YLR262C, strain YPT6, stronger effect = lower value): 0.981
- normalized growth (S. cerevisiae deletion strains, locus YLR268W, strain sec22, stronger effect = lower value): 0.903
- normalized growth (S. cerevisiae deletion strains, locus YLR320W, strain mms22, stronger effect = lower value): 0.962
- normalized growth (S. cerevisiae deletion strains, locus YLR330W, strain CHS5, stronger effect = lower value): 0.982
- normalized growth (S. cerevisiae deletion strains, locus YLR342W, strain FKS1 (second series), stronger effect = lower value): 0.956
- normalized growth (S. cerevisiae deletion strains, locus YLR342W, strain FKS1, stronger effect = lower value): 1
- normalized growth (S. cerevisiae deletion strains, locus YLR357W, strain rsc2, stronger effect = lower value): 0.995
- normalized growth (S. cerevisiae deletion strains, locus YLR370C, strain arc18, stronger effect = lower value): 0.999
- normalized growth (S. cerevisiae deletion strains, locus YLR371W, strain rom2, stronger effect = lower value): 0.965
- normalized growth (S. cerevisiae deletion strains, locus YLR384C, strain iki3, stronger effect = lower value): 1.02
- normalized growth (S. cerevisiae deletion strains, locus YLR418C, strain cdc73, stronger effect = lower value): 0.929
- normalized growth (S. cerevisiae deletion strains, locus YML016C, strain PPZ1, stronger effect = lower value): 0.98
- normalized growth (S. cerevisiae deletion strains, locus YML032C, strain rad52, stronger effect = lower value): 0.858 (active)
- normalized growth (S. cerevisiae deletion strains, locus YML120C, strain ndi1, stronger effect = lower value): 0.994
- normalized growth (S. cerevisiae deletion strains, locus YML124C, strain tub3, stronger effect = lower value): 0.962
- normalized growth (S. cerevisiae deletion strains, locus YMR058W, strain fet3, stronger effect = lower value): 0.967
- normalized growth (S. cerevisiae deletion strains, locus YMR078C, strain ctf18, stronger effect = lower value): 0.95
- normalized growth (S. cerevisiae deletion strains, locus YMR125W, strain sto1, stronger effect = lower value): 1.12 [resistant] (active)
- normalized growth (S. cerevisiae deletion strains, locus YMR129W, stronger effect = lower value): 1
- normalized growth (S. cerevisiae deletion strains, locus YMR205C, strain PFK2, stronger effect = lower value): 0.969
- normalized growth (S. cerevisiae deletion strains, locus YMR223W, strain ubp8, stronger effect = lower value): 0.96
- normalized growth (S. cerevisiae deletion strains, locus YMR231W, strain pep5, stronger effect = lower value): 1.03
- normalized growth (S. cerevisiae deletion strains, locus YMR263W, strain SAP30, stronger effect = lower value): 0.956
- normalized growth (S. cerevisiae deletion strains, locus YMR307W, strain GAS1, stronger effect = lower value): 0.946
- normalized growth (S. cerevisiae deletion strains, locus YNL067W, strain RPL9B, stronger effect = lower value): 0.926
- normalized growth (S. cerevisiae deletion strains, locus YNL071W, strain lat1, stronger effect = lower value): 1.01
- normalized growth (S. cerevisiae deletion strains, locus YNL128W, strain TEP1, stronger effect = lower value): 0.962
- normalized growth (S. cerevisiae deletion strains, locus YNL153C, strain GIM3, stronger effect = lower value): 0.948
- normalized growth (S. cerevisiae deletion strains, locus YNL209W, strain ssb2, stronger effect = lower value): 1
- normalized growth (S. cerevisiae deletion strains, locus YNL233W, strain BNI4, stronger effect = lower value): 0.955
- normalized growth (S. cerevisiae deletion strains, locus YNL248C, strain rpa49, stronger effect = lower value): 1.04
- normalized growth (S. cerevisiae deletion strains, locus YNL250W, strain rad50, stronger effect = lower value): 0.941
- normalized growth (S. cerevisiae deletion strains, locus YNL271C, strain bni1, stronger effect = lower value): 0.939
- normalized growth (S. cerevisiae deletion strains, locus YNL298W, strain CLA4, stronger effect = lower value): 0.917
- normalized growth (S. cerevisiae deletion strains, locus YNL307C, strain MCK1, stronger effect = lower value): 0.959
- normalized growth (S. cerevisiae deletion strains, locus YNL322C, strain KRE1 (second series), stronger effect = lower value): 1.01
- normalized growth (S. cerevisiae deletion strains, locus YNL322C, strain KRE1, stronger effect = lower value): 0.99
- normalized growth (S. cerevisiae deletion strains, locus YNR049C, strain mso1, stronger effect = lower value): 0.999
- normalized growth (S. cerevisiae deletion strains, locus YNR052C, strain pop2, stronger effect = lower value): 0.966
- normalized growth (S. cerevisiae deletion strains, locus YOL006C, strain TOP1, stronger effect = lower value): 0.908
- normalized growth (S. cerevisiae deletion strains, locus YOL012C, strain htz1): 1.09
- normalized growth (S. cerevisiae deletion strains, locus YOL147C, strain pex11, stronger effect = lower value): 0.964
- normalized growth (S. cerevisiae deletion strains, locus YOR001W, strain rrp6, stronger effect = lower value): 0.994
- normalized growth (S. cerevisiae deletion strains, locus YOR061W, strain CKA2, stronger effect = lower value): 0.984
- normalized growth (S. cerevisiae deletion strains, locus YOR069W, strain VPS5, stronger effect = lower value): 0.984
- normalized growth (S. cerevisiae deletion strains, locus YOR070C, strain gyp1, stronger effect = lower value): 1.01
- normalized growth (S. cerevisiae deletion strains, locus YOR080W, strain dia2, stronger effect = lower value): 1.02
- normalized growth (S. cerevisiae deletion strains, locus YOR083W, strain WHI5, stronger effect = lower value): 0.931
- normalized growth (S. cerevisiae deletion strains, locus YOR106W, strain vam3, stronger effect = lower value): 0.972
- normalized growth (S. cerevisiae deletion strains, locus YOR136W, strain idh2, stronger effect = lower value): 0.972
- normalized growth (S. cerevisiae deletion strains, locus YOR144C, strain elg1, stronger effect = lower value): 0.966
- normalized growth (S. cerevisiae deletion strains, locus YOR184W, strain ser1, stronger effect = lower value): 0.91
- normalized growth (S. cerevisiae deletion strains, locus YOR265W, strain rbl2, stronger effect = lower value): 0.994
- normalized growth (S. cerevisiae deletion strains, locus YOR270C, strain vph1, stronger effect = lower value): 0.943
- normalized growth (S. cerevisiae deletion strains, locus YOR290C, strain snf2, stronger effect = lower value): 0.992
- normalized growth (S. cerevisiae deletion strains, locus YOR316C, strain cot1, stronger effect = lower value): 0.968
- normalized growth (S. cerevisiae deletion strains, locus YPL051W, strain arl3, stronger effect = lower value): 0.999
- normalized growth (S. cerevisiae deletion strains, locus YPL055C, strain LGE1, stronger effect = lower value): 1
- normalized growth (S. cerevisiae deletion strains, locus YPL078C, strain atp4, stronger effect = lower value): 0.987
- normalized growth (S. cerevisiae deletion strains, locus YPL106C, strain sse1, stronger effect = lower value): 1.02
- normalized growth (S. cerevisiae deletion strains, locus YPL240C, strain hsp82, stronger effect = lower value): 1.02
- normalized growth (S. cerevisiae deletion strains, locus YPL241C, strain CIN2, stronger effect = lower value): 0.989
- normalized growth (S. cerevisiae deletion strains, locus YPR119W, strain clb2, stronger effect = lower value): 0.967
- normalized growth (S. cerevisiae deletion strains, locus YPR141C, strain kar3, stronger effect = lower value): 0.933
- normalized growth (S. cerevisiae deletion strains, locus YPR163C, strain tif3, stronger effect = lower value): 0.965
- normalized growth (S. cerevisiae deletion strains, locus YPR167C, strain met16, stronger effect = lower value): 0.965
- normalized growth (S. cerevisiae deletion strains, strain wtn01, stronger effect = lower value): 0.876 (active)
- normalized growth (S. cerevisiae strains, strain wild type, stronger effect = lower value): 0.978
